Test results reported in PubChem BioAssay (Tox21).
Results filed as inconclusive are left out. Activity calls are given as the source filed them. The call rests on the fitted dose curve.

Assay: qHTS assay to identify small molecule agonists or antagonists of the thyroid stimulating hormone receptor (TSHR) signaling pathway - wild type cell line counter screen (AID 1259384)
Conditions: HEK293 wild type, cAMP HTRF counter-screen, hits give high values; series mostly up to 92.4 µM; cAMP activity change: at the top concentration
From the text: U.S. Tox21 Program National Center for Advancing Translational Sciences [NCATS] NIH Chemical Genomics Center [NCGC] U.S. Environmental Protection Agency [EPA] National Institutes of Environmental Health Sciences [NIEHS] National Toxicology Program [NTP] U.S. Food and Drug Administration [FDA] Tox21 Assay Overview: TSHR is the receptor for thyrotropin (thyroid stimulating hormone or TSH), a member of the glycoprotein hormone family. TSH is released by the anterior pituitary gland and is the main regulator of thyroid gland growth and development. Upon binding circulating thyrotropin, a G-protein signal cascade activates adenylyl cyclase and […] cAMP concentration is increased. cAMP is a key second messenger involved extensively in cellular signal transduction pathways associated with the majority of G-protein coupled receptors (GPCRs). The activation of these GPCRs by neurotransmitters, lipids, nucleotides, peptides and hormones results in the activation or the inhibition of plasma membrane-bound adenylate cyclase through heterotrimeric G-proteins. A cell-based TSHR-Hek293 assay can be used to identify TSHR agonists. To eliminate the false positive compounds identified from screening a cell-based TSHR-Hek293 cell line, cAMP assay in a wild type Hek293 cells was used as a counter screening.
Tox21 Assay Protocol Summary: Hek293 cells (wild type) were dispensed at 800 cells/4 uL/well in 1536-well white plates using a Multidrop dispenser. After the assay plates were incubated at a 37 C/5% CO2 incubator for 18 hrs, 23 nL of compounds dissolved in DMSO, positive controls or DMSO only was transferred to the assay plate by a pin tool, followed by 1 ul medium containing Ro20-1724. After 30 min of incubation at room temperature, 2.5 ul/well of cAMP-d2 and 2.5 ul/well of anti-cAMP-cryptate were added respectively into the assay plates using a Flying Reagent Dispenser. The plates were incubated at room temperature for 1 hr. The fluorescence intensity in the plates was measured using an Envision plate reader. Each test compound was measured at 15 concentrations and in triplicates.
On the % scale 0 is the no-effect control and ±100 the full control effect.

SMILES	cAMP activity change
C/C=C/C(=O)CCCC	1.86% (inactive)
O=Cc1ccccc1S(=O)(=O)O	4.29% (inactive)
Cc1cccc(N)n1	1.53% (inactive)
CCCC(=O)C(CC)Sc1ccoc1C (stereo not given)	-8.24% (inactive)
CCc1ccc(CC)cc1	0.285% (inactive)
CC(O)C(CO)C(C)O (stereo not given)	6.94% (inactive)
CC/C=C\CCCCCCCCCCOC(C)=O	-5.63% (inactive)
CC(C)(C)OC=O	-0.473% (inactive)
C=CC(C)(CCC=C(C)C)OC(=O)C(C)C (stereo not given)	0.314% (inactive)
NS(=O)(=O)c1cc2c(cc1C(F)(F)F)NCNS2(=O)=O	-14.2% [at 42.5 µM] (inactive)
CN(C)CCc1c[nH]c2ccc(CS(=O)(=O)N3CCCC3)cc12	-3.49% [at 42.5 µM] (inactive)
C[C@]12C=CC(=O)C=C1[C@@H](F)C[C@@H]1[C@@H]2[C@@H](O)C[C@@]2(C)[C@H]1CC[C@]2(O)C(=O)CO	-0.495% [at 42.5 µM] (inactive)
CCCCCCCCCCCC(C)=O	2.49% (inactive)
CC(=O)OC1CCC(C(C)(C)C)CC1 (stereo not given)	-0.227% (inactive)
NC(=O)CC[C@@H](N)C(=O)O	-3.32% [at 42.5 µM] (inactive)
CCCCCCCCCCCCCCCC(=O)OC	-2.44% [at 18.9 µM] (inactive)
CCCCCCCCOCCC#N	-0.22% (inactive)
N#Cc1cc(NC(=O)C(=O)O)c(Cl)c(NC(=O)C(=O)O)c1	-6.92% [at 42.5 µM] (inactive)
COC(=O)c1ccc(NC(C)=O)cc1OC	-3.15% [at 42.5 µM] (inactive)
CCOC(=O)[C@H](CCc1ccccc1)N[C@H]1CS[C@H](c2cccs2)CN(CC(=O)O)C1=O	1.59% [at 42.5 µM] (inactive)

SMILES	cAMP activity change
CCCCN=C(N)N=C(N)N	-5.84% [at 42.5 µM] (inactive)
O=CN1CCCCC1	0.1% (inactive)
COc1ccc2cc(CCC(C)=O)ccc2c1	-3.1% [at 42.5 µM] (inactive)
CC(=O)c1ccc(O)c(C(N)=O)c1	22% [at 42.5 µM] (inactive)
CC(O)CCCCn1c(=O)c2c(ncn2C)n(C)c1=O (stereo not given)	1.1% [at 42.5 µM] (inactive)
Cc1ccc(NC(N)=O)cc1	1.04% (inactive)
C=C(C)C(=O)OCCOC1CC2CC1C1C=CCC21 (stereo not given)	5.96% (inactive)
CNCCc1ccccn1	-0.105% [at 42.5 µM] (inactive)
CN(C)c1cc(NC(=O)CNC(C)(C)C)c(O)c2c1C[C@H]1C[C@H]3[C@H](N(C)C)C(=O)C(C(N)=O)=C(O)[C@@]3(O)C(=O)C1=C2O	-3.97% [at 42.5 µM] (inactive)
COc1ccccc1N1CCN(CC(O)COc2cc(OC)c(OC)c(OC)c2)CC1 (stereo not given)	2.36% [at 42.5 µM] (inactive)
N#CC1(N)CCCCC1	-1.06% (inactive)
Cc1cc(C)c(N)c(Cl)c1	0.236% (inactive)
CN(C)c1ccncc1	-3.91% (inactive)
CCOC(=O)CC(C(C)=O)C(C)=O	-1.25% (inactive)
O=C(O)P(=O)(O)O	0.812% [at 42.5 µM] (inactive)
CC/C=C/CCCCCCCCCCOC(C)=O	-1.37% (inactive)
CC(=O)SCC(CC(=O)c1ccc(C)cc1)C(=O)O (stereo not given)	-4.31% [at 42.5 µM] (inactive)
CC(C)C(=O)Nc1cccc(C2CN3CCSC3=N2)c1 (stereo not given)	2.34% [at 42.5 µM] (inactive)
COc1cc(C(=O)NC2CCCNC2)cc(OC)c1OC (stereo not given)	-5.72% [at 42.5 µM] (inactive)
CCCCC(O)/C=C(C)/C=C/C=C/C(=O)N1CCCC1=O (stereo not given)	7.78% [at 42.5 µM] (inactive)
